Screening results deposited in PubChem BioAssay by several laboratories.
Rpn11 block: Rpn11 (PSMD14) deubiquitinase inhibitors, primary screen, biochemical, fluorescence polarization, uHTS. AID 588493, 2011. human 26S proteasome, Ub4-pepOG fluorescence polarization; 20S core pre-blocked with epoxomicin. inhibition, % at 20 µM. 26S proteasome non-ATPase regulatory subunit 14 (Homo sapiens), O00487. 0.59% of 360,000 active;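 active means inhibition at 20 µM, scaled to each plate's controls, above about 33%, limit read from the data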
NadD block: inhibitors of S. aureus NadD, primary screen, biochemical, colorimetric, uHTS; inhibition, % at 20 µM; Nicotinate-nucleotide adenylyltransferase NadD (Staphylococcus aureus N315); 0.78% of 360,000 active; purified NadD enzyme, colorimetric absorbance read-out; in the data active means inhibition above about 26%
PP1 inh: PP1-alpha phosphatase inhibitors, primary screen, counter-screen for PP5 inhibitor project, biochemical, fluorescence, OMFP substrate, single point | Serine/threonine-protein phosphatase PP1-alpha catalytic subunit (Homo sapiens), P62136 | purified PP1alpha | inhibition, % at 6.7 µM | 0.9% of 320,000 active | AID 2235, 2010;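 active means inhibition above the mean inhibition of all tested compounds plus 3 SD, computed separately for each screening campaign, cut at about 15% in these data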
PREPL inh: PREPL enzyme inhibitors, primary screen, biochemical, fluorescence polarization. AID 2751, 2010. recombinant PREPL, fluorescence polarization activity-based probe. 0.68% of 320,000 active. Prolyl endopeptidase-like (Homo sapiens), Q4J6C6. inhibition, % at 5.96 µM
Target sequence (Q4J6C6 whole entry, looked up): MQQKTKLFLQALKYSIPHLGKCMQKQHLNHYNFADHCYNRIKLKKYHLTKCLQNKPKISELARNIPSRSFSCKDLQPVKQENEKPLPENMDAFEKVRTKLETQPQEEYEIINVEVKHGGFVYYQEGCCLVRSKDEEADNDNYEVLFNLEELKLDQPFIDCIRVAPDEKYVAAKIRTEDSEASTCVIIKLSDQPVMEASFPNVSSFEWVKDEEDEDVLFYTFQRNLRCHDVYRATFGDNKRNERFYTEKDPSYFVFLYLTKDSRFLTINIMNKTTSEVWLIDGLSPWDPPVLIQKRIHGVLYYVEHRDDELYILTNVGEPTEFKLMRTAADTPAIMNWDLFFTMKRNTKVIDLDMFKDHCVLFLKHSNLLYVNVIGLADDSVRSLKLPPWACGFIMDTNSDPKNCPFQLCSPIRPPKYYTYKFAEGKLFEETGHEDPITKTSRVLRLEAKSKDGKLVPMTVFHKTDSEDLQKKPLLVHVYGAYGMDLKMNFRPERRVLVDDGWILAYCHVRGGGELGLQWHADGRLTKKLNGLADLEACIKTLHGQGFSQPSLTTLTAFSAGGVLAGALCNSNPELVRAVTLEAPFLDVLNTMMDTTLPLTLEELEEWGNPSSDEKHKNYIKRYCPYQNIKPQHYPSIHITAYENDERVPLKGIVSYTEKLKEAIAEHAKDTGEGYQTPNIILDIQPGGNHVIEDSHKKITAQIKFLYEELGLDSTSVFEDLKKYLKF
PP5 primary: PP5 phosphatase inhibitors, primary screen, biochemical, fluorescence. inhibition, % at 6.7 µM. 0.18% of 320,000 active. purified PP5c, OMFP substrate fluorescence;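 active means inhibition above the campaign's mean inhibition across all tested compounds plus 3 SD, cut at about 9.5% in these data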
PREPL confirm: human PREPL enzyme inhibitors, confirmation, biochemical, fluorescence polarization. shares compounds with PREPL inh. recombinant PREPL, fluorescence polarization activity probe. inhibition, % at 5.96 µM. 67% of 2,000 active. AID 2803, 2010
Hits are given with their value; - = inactive; . = no result given. This is a sample that favours compounds with a hit; in the whole collection about 2.4% have one here. Unless noted, no stated cut-off is given here; in the data, active means inhibition above about 43%; inactive means the rest.

SMILES	Rpn11 block	NadD block	PP1 inh	PREPL inh	PP5 primary	PREPL confirm
CCc1nc2ccc(C(=O)N3CCCCC3)cn2c1N(C)CCCc1ccccc1	-	-	.	.	.	.
O=C(Nc1ccc2oc(-c3ccncc3)nc2c1)c1ccco1	-	-	-	-	-	.
CN1CCN(c2ccc(NC(=O)COc3ccccc3Cl)cc2)CC1	-	-	-	44.3	-	-
CCOc1cc(/C=C2/SC(=S)N(CC(=O)O)C2=O)ccc1OC(=O)c1cccs1	-	-	-	64.8	-	66.8
Cc1ccc(-n2c(-c3ccc(Br)cc3)n[nH]c2=S)c(C)c1	-	-	.	.	.	.
Cc1c(CN(C)C)c2c(n1Cc1ccccc1)C(=O)c1ccc(Br)cc1-2	-	-	-	53.6	-	50.4
O=C(Nc1cc(Cl)ccc1N1CCCC1)C1=COCCO1	-	-	-	45	-	-
CC(=O)N1CCN(c2ccc(NCc3ccc(-c4ccc(Br)cc4)o3)cc2)CC1	-	-	.	71	.	66
COc1ccc(C2=Nn3c(nnc3-c3ccco3)SC2)cc1	-	-	-	-	-	.
CCSc1ncc(/C=N/Nc2ccc(Cl)cc2)n1C	-	-	-	43.1	-	-
COc1ccc(CNc2ccc(N3CCN(C(C)=O)CC3)cc2)cc1OC	-	-	.	.	.	.
O=C(COC(=O)c1cc2ccccc2o1)NCc1ccco1	-	-	-	-	-	.
C(=N\n1cnnc1)/c1ccc(OCc2cccc3ccccc23)cc1	-	-	-	50	-	-
O=C(N/N=C/c1cccc2ccccc12)c1cc2ccccc2o1	-	-	.	.	.	.
Cc1ccc(NC2=CC(=O)C(=O)c3ccccc32)c(C)c1	-	-	-	47	-	-
Cc1cc(C(=O)NCc2ccco2)c2ccccc2n1	-	-	-	-	-	.
Cc1ccc2[nH]c3c(N4CCN(Cc5ccccc5)CC4)ncnc3c2c1	-	-	-	-	-	.
CN(C)c1ccc(-c2sc(Nc3ccccc3)n[n+]2-c2ccc(F)cc2)cc1	-	-	-	-	-	.
CCCCCNc1nc(N2CCCC2)c2c(c1C#N)CCN(C)C2	-	-	-	55	-	57
CCN(CC)CCCN1C=C2C(=O)C(C)(OC(=O)CCC(=O)OC)C(=O)C(Br)=C2C=C1c1ccc(OC)cc1 (stereo not drawn)	-	-	-	70	-	60
CN(C)c1ccc(/C=N/NC(=S)NCc2ccccc2)cc1	-	-	-	51	-	55
c1ccc2c(c1)nc(Nc1ccc3c(c1)OCO3)c1nnnn12	-	-	-	47	-	45
CC(=O)N1CCN(c2ccc(NCc3ccc4c(c3)OCO4)cc2)CC1	-	-	-	72	-	-
COc1cc(/C=C2/C(=O)NN(c3cccc(C)c3)C2=O)ccc1OC(=O)c1ccco1	-	-	-	56	-	-
O=Cc1cc(OCc2ccccc2)ccc1[B-](F)(F)F	-	-	.	.	.	.
SMILES	Rpn11 block	NadD block	PP1 inh	PREPL inh	PP5 primary	PREPL confirm
Cc1ccc(C2=CC(c3ccc(N(C)C)cc3)n3nnnc3N2)cc1 (stereo not drawn)	-	-	-	58.7	-	54.2
O=C(O)c1cc(O)c2c(c1)[C@@H]([C@H]1c3cc(C(=O)O)cc(O)c3C(=O)c3c(O[C@@H]4O[C@H](CO)[C@@H](O)[C@H](O)[C@H]4O)cccc31)c1cccc(O[C@@H]3O[C@H](CO)[C@@H](O)[C@H](O)[C@H]3O)c1C2=O	.	.	.	96	.	-
COc1ccc(NC(=O)/C(N=Nc2cc(S(=O)(=O)Nc3ccc(OC)cc3)ccc2OC)=C(\C)O)cc1	-	-	-	-	-	.
COc1cc(C(=O)NCC2CCCO2)ccc1OCc1ccc(Cl)cc1Cl (stereo not drawn)	-	-	-	43.9	-	-
NC(=O)c1nc(C(=O)N2CCN(c3ccccc3)CC2)c2ccccc2n1	-	-	-	-	-	.
CCNC(=O)/C(C#N)=C/c1c(N2CCN(c3ccc(OC)cc3)CC2)nc2c(C)cccn2c1=O	-	-	-	55	-	49
COc1ccccc1CNC(=O)C(C)n1nc(C)n2c(cc3occc32)c1=O (stereo not drawn)	-	-	-	-	-	.
CC(=O)N1CCN(c2ccc(NCc3cccc4ccccc34)cc2)CC1	-	-	-	78	-	62
CCCCNc1c(-c2ccc(OC)c(SC3CCCCC3)c2)nc2ccc(C)cn12	-	-	.	-	.	.
O=C1/C(=C/c2ccccc2F)SC(=S)N1CCC(=O)N1CCCCC1CCO (stereo not drawn)	-	-	-	45.8	-	43.2
Cc1nnsc1C(=O)Nc1ccc(S(=O)(=O)N2CCCC(C)C2)cc1 (stereo not drawn)	-	-	-	-	-	.
CCN1CCN(Cc2nc3c(c(=O)n(C)c(=O)n3C)n2Cc2cccc3ccccc23)CC1	-	-	-	-	-	.
O=C1/C(=C/c2cccc(Cl)c2)SC(=S)N1CCC(=O)N1CCCCC1CCO (stereo not drawn)	-	-	-	45.0	-	43.9
COc1ccc(/C=C(\C#N)C(=O)Nc2cccnc2)cc1	-	-	-	-	-	.
